Out of some 5,500 compounds screened, about 2,000 (36%) were called active. About 18% were inconclusive and are not listed. Rule as the data show it: active = normalized growth mostly below about 0.91 (no sharp cut-off); inconclusive = no clear call, values can overlap the other calls; inactive = mostly above about 0.92. This is one part of the list.
Experiment: chemical genetic growth profiling, strain panel (AID 1159580);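 also: tested at 20 µM; growth read once vehicle control cultures reached saturation at 30 °C; 1 = growth at the plate median or of vehicle wells; lower values mean less growth of the strain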
Conditions: growth OD

Measured: normalized growth

OC(Cn1cncn1)(Cn1cncn1)c1ccc(F)cc1F
inactive: S. cerevisiae deletion strains, locus YJL187C, strain SWE1, hits give low values 1 | S. cerevisiae deletion strains, locus YJR043C, strain POL32, hits give low values 0.988 | S. cerevisiae deletion strains, locus YJR075W, strain HOC1, hits give low values 1.01 | S. cerevisiae deletion strains, locus YKL009W, strain mrt4, hits give low values 0.994 | S. cerevisiae deletion strains, locus YKL068W, hits give low values 0.996 | S. cerevisiae deletion strains, locus YKL085W, strain MDH1 (second series), hits give low values 0.985 | S. cerevisiae deletion strains, locus YKL085W, strain MDH1, hits give low values 0.985 | S. cerevisiae deletion strains, locus YKL160W, strain elf1, hits give low values 0.992 | S. cerevisiae deletion strains, locus YKL190W, strain CNB1, hits give low values 0.997 | S. cerevisiae deletion strains, locus YKR001C, strain vps1, hits give low values 1.05 | S. cerevisiae deletion strains, locus YKR026C, strain gcn3, hits give low values 0.999 | S. cerevisiae deletion strains, locus YKR091W, strain srl3, hits give low values 1.01 | S. cerevisiae deletion strains, locus YLL001W, strain dnm1, hits give low values 1.01 | S. cerevisiae deletion strains, locus YLL026W, hits give low values 0.999 | S. cerevisiae deletion strains, locus YLL041C, strain sdh2, hits give low values 1.01 | S. cerevisiae deletion strains, locus YLR027C, strain aat2, hits give low values 1 | S. cerevisiae deletion strains, locus YLR058C, strain SHM2, hits give low values 1 | S. cerevisiae deletion strains, locus YLR102C, strain apc9, hits give low values 1 | S. cerevisiae deletion strains, locus YLR221C, strain rsa3, hits give low values 0.996 | S. cerevisiae deletion strains, locus YLR258W, strain gsy2, hits give low values 1 | S. cerevisiae deletion strains, locus YLR262C, strain YPT6, hits give low values 0.634 | S. cerevisiae deletion strains, locus YLR268W, strain sec22, hits give low values 0.969 | S. cerevisiae deletion strains, locus YLR320W, strain mms22, hits give low values 0.956 | S. cerevisiae deletion strains, locus YLR330W, strain CHS5, hits give low values 0.99 | S. cerevisiae deletion strains, locus YLR342W, strain FKS1 (second series), hits give low values 1 | S. cerevisiae deletion strains, locus YLR342W, strain FKS1, hits give low values 1.01 | S. cerevisiae deletion strains, locus YLR357W, strain rsc2, hits give low values 1.02 | S. cerevisiae deletion strains, locus YLR370C, strain arc18, hits give low values 1 | S. cerevisiae deletion strains, locus YLR371W, strain rom2, hits give low values 1 | S. cerevisiae deletion strains, locus YLR384C, strain iki3, hits give low values 1 | S. cerevisiae deletion strains, locus YLR418C, strain cdc73, hits give low values 1.01 | S. cerevisiae deletion strains, locus YML016C, strain PPZ1, hits give low values 0.998 | S. cerevisiae deletion strains, locus YML032C, strain rad52, hits give low values 0.995 | S. cerevisiae deletion strains, locus YML120C, strain ndi1, hits give low values 1 | S. cerevisiae deletion strains, locus YML124C, strain tub3, hits give low values 1 | S. cerevisiae deletion strains, locus YMR058W, strain fet3, hits give low values 0.987 | S. cerevisiae deletion strains, locus YMR078C, strain ctf18, hits give low values 0.992 | S. cerevisiae deletion strains, locus YMR125W, strain sto1, hits give low values 1.03 | S. cerevisiae deletion strains, locus YMR129W, hits give low values 1.01 | S. cerevisiae deletion strains, locus YMR205C, strain PFK2, hits give low values 0.988 | S. cerevisiae deletion strains, locus YMR223W, strain ubp8, hits give low values 0.98 | S. cerevisiae deletion strains, locus YMR231W, strain pep5, hits give low values 0.943 | S. cerevisiae deletion strains, locus YMR263W, strain SAP30, hits give low values 0.988 | S. cerevisiae deletion strains, locus YMR307W, strain GAS1, hits give low values 1.25 | S. cerevisiae deletion strains, locus YNL067W, strain RPL9B, hits give low values 1.03 | S. cerevisiae deletion strains, locus YNL071W, strain lat1, hits give low values 1 | S. cerevisiae deletion strains, locus YNL128W, strain TEP1, hits give low values 0.965 | S. cerevisiae deletion strains, locus YNL209W, strain ssb2, hits give low values 1.01 | S. cerevisiae deletion strains, locus YNL233W, strain BNI4, hits give low values 1.01 | S. cerevisiae deletion strains, locus YNL248C, strain rpa49, hits give low values 0.994 | S. cerevisiae deletion strains, locus YNL250W, strain rad50, hits give low values 0.976 | S. cerevisiae deletion strains, locus YNL271C, strain bni1, hits give low values 0.98 | S. cerevisiae deletion strains, locus YNL298W, strain CLA4, hits give low values 0.958 | S. cerevisiae deletion strains, locus YNL307C, strain MCK1, hits give low values 1.01 | S. cerevisiae deletion strains, locus YNL322C, strain KRE1 (second series), hits give low values 0.996 | S. cerevisiae deletion strains, locus YNR049C, strain mso1, hits give low values 1.01 | S. cerevisiae deletion strains, locus YNR052C, strain pop2, hits give low values 0.979 | S. cerevisiae deletion strains, locus YOL006C, strain TOP1, hits give low values 0.971 | S. cerevisiae deletion strains, locus YOL012C, strain htz1 1.07 | S. cerevisiae deletion strains, locus YOL147C, strain pex11, hits give low values 1.01 | S. cerevisiae deletion strains, locus YOR001W, strain rrp6, hits give low values 0.994 | S. cerevisiae deletion strains, locus YOR061W, strain CKA2, hits give low values 1 | S. cerevisiae deletion strains, locus YOR069W, strain VPS5, hits give low values 0.992 | S. cerevisiae deletion strains, locus YOR070C, strain gyp1, hits give low values 0.998 | S. cerevisiae deletion strains, locus YOR080W, strain dia2, hits give low values 0.987 | S. cerevisiae deletion strains, locus YOR083W, strain WHI5, hits give low values 0.997 | S. cerevisiae deletion strains, locus YOR106W, strain vam3, hits give low values 0.964 | S. cerevisiae deletion strains, locus YOR136W, strain idh2, hits give low values 0.979 | S. cerevisiae deletion strains, locus YOR144C, strain elg1, hits give low values 1 | S. cerevisiae deletion strains, locus YOR184W, strain ser1, hits give low values 0.964 | S. cerevisiae deletion strains, locus YOR265W, strain rbl2, hits give low values 1 | S. cerevisiae deletion strains, locus YOR270C, strain vph1, hits give low values 0.977 | S. cerevisiae deletion strains, locus YOR290C, strain snf2, hits give low values 1.01 | S. cerevisiae deletion strains, locus YOR316C, strain cot1, hits give low values 0.991 | S. cerevisiae deletion strains, locus YPL051W, strain arl3, hits give low values 0.995 | S. cerevisiae deletion strains, locus YPL078C, strain atp4, hits give low values 0.992 | S. cerevisiae deletion strains, locus YPL240C, strain hsp82, hits give low values 0.998 | S. cerevisiae deletion strains, locus YPL241C, strain CIN2, hits give low values 0.997 | S. cerevisiae deletion strains, locus YPR119W, strain clb2, hits give low values 0.988 | S. cerevisiae deletion strains, locus YPR141C, strain kar3, hits give low values 0.989 | S. cerevisiae deletion strains, locus YPR163C, strain tif3, hits give low values 0.995 | S. cerevisiae deletion strains, locus YPR167C, strain met16, hits give low values 0.98 | S. cerevisiae deletion strains, strain wtn01, hits give low values 0.981 | S. cerevisiae strains, strain wild type, hits give low values 1
active: S. cerevisiae deletion strains, locus YLR039C, strain RIC1, hits give low values 0.635 | S. cerevisiae deletion strains, locus YLR262C, strain YPT6 (second series), hits give low values 0.465 | S. cerevisiae deletion strains, locus YPL106C, strain sse1, hits give low values 0.341
